From the supplement of paper PMC8728848
The full list was thinned out, with the strongest signals kept by preference.

Columns and labels:
Assay in all cases: glycan array binding signal (z-score within array); higher = stronger binding
Conditions in all cases: glycan notation: IUPAC condensed, linker removed
[1] = target: Fuc(a1-2)Gal(b1-3)GalNAc(a1-3)[Fuc(a1-2)]Gal(b1-4)GlcNAc
Procedure, shortened: (§1)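 Columns mapping to the same glycan were averaged after glycan names were converted to IUPAC-condensed notation. The data come from 3228 arrays in the Consortium for Functional Glycomics database, limited to those with an available protein sequence. Binding is reported as a within-array Z-score averaged across arrays of one protein sequence and across linkers.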

[2] = target: Fuc(a1-2)Gal(b1-3)GlcNAc(b1-2)Man(a1-3)[Fuc(a1-2)Gal(b1-3)GlcNAc(b1-2)Man(a1-6)]Man(b1-4)GlcNAc(b1-4)[Fuc(a1-6)]GlcNAc
Procedure, shortened: as §1

[3] = target: Fuc(a1-2)Gal(b1-3)GlcNAc(b1-3)Gal(b1-4)Glc
Procedure, shortened: as §1

Fuc(a1-2)Gal(b1-4)Glc = target: Fuc(a1-2)Gal(b1-4)Glc
Procedure, shortened: as §1

[4] = target: Fuc(a1-2)Gal3S(b1-4)GlcNAc
Procedure, shortened: as §1

[5] = target: Fuc(a1-2)Gal6S(b1-4)Glc6S
Procedure, shortened: as §1

[6] = target: Fuc(a1-2)[GalNAc(a1-4)]Gal(b1-4)GlcNAc
Procedure, shortened: as §1

[7] = target: Fuc(a1-3)[Gal(b1-4)]GlcNAc
Procedure, shortened: as §1

Gal(a1-3)Gal(b1-3)GlcNAc = target: Gal(a1-3)Gal(b1-3)GlcNAc
Procedure, shortened: as §1

[8] = target: Gal(a1-3)Gal(b1-3)[Fuc(a1-4)]GlcNAc(b1-2)Man(a1-3)[Gal(a1-3)Gal(b1-3)[Fuc(a1-4)]GlcNAc(b1-2)Man(a1-6)]Man(b1-4)GlcNAc(b1-4)GlcNAc
Procedure, shortened: as §1

Gal(a1-4)Gal(b1-4)Glc = target: Gal(a1-4)Gal(b1-4)Glc
Procedure, shortened: as §1

[9] = target: Gal(b1-3)GlcNAc(b1-2)[Gal(b1-3)GlcNAc(b1-6)]Man(a1-6)[Gal(b1-3)GlcNAc(b1-2)Man(a1-3)]Man(b1-4)GlcNAc(b1-4)GlcNAc
Procedure, shortened: as §1

[10] = target: Gal(b1-3)GlcNAc(b1-3)Gal(b1-3)GlcNAc
Procedure, shortened: as §1

[11] = target: Gal(b1-3)GlcNAc(b1-3)Gal(b1-4)GlcNAc(b1-3)Gal(b1-4)GlcNAc(b1-2)[Gal(b1-3)GlcNAc(b1-3)Gal(b1-4)GlcNAc(b1-3)Gal(b1-4)GlcNAc(b1-6)]Man(a1-6)[Gal(b1-3)GlcNAc(b1-3)Gal(b1-4)GlcNAc(b1-3)Gal(b1-4)GlcNAc(b1-2)Man(a1-3)]Man(b1-4)GlcNAc(b1-4)[Fuc(a1-6)]GlcNAc
Procedure, shortened: as §1

[12] = target: Gal(b1-3)[Fuc(a1-4)]GlcNAc(b1-3)Gal(b1-4)GlcNAc
Procedure, shortened: as §1

[13] = target: Gal(b1-3)[Neu5Ac(a2-6)]GlcNAc(b1-4)Gal(b1-4)Glc
Procedure, shortened: as §1

[14] = target: Gal(b1-3)[Neu5Ac(b2-6)]GalNAc
Procedure, shortened: as §1

[15] = target: Gal(b1-4)GalNAc(b1-3)[Fuc(a1-2)]Gal(b1-4)GlcNAc
Procedure, shortened: as §1

[16] = target: Gal(b1-4)GlcNAc(a1-6)Gal(b1-4)GlcNAc
Procedure, shortened: as §1

Gal(b1-4)GlcNAc(b1-2)Man = target: Gal(b1-4)GlcNAc(b1-2)Man
Procedure, shortened: as §1

[17] = target: Gal(b1-4)GlcNAc(b1-2)[Gal(b1-4)GlcNAc(b1-4)]Man(a1-3)[Gal(b1-4)GlcNAc(b1-2)Man(a1-6)]Man(b1-4)GlcNAc(b1-4)GlcNAc
Procedure, shortened: as §1

[18] = target: Gal(b1-4)GlcNAc(b1-2)[Gal(b1-4)GlcNAc(b1-4)]Man(a1-3)[GlcNAc(b1-4)][Gal(b1-4)GlcNAc(b1-2)[Gal(b1-4)GlcNAc(b1-6)]Man(a1-6)]Man(b1-4)GlcNAc(b1-4)GlcNAc
Procedure, shortened: as §1

[19] = target: Gal(b1-4)GlcNAc(b1-2)[Gal(b1-4)GlcNAc(b1-6)]Man(a1-6)[Gal(b1-4)GlcNAc(b1-2)Man(a1-3)]Man(b1-4)GlcNAc(b1-4)GlcNAc
Procedure, shortened: as §1

[20] = target: Gal(b1-4)GlcNAc(b1-2)[Gal(b1-4)GlcNAc(b1-6)]Man(a1-6)[Gal(b1-4)GlcNAc(b1-2)Man(a1-3)]Man(b1-4)GlcNAc(b1-4)[Fuc(a1-6)]GlcNAc
Procedure, shortened: as §1

[21] = target: Gal(b1-4)GlcNAc(b1-2)[Gal(b1-4)GlcNAc(b1-6)]Man(a1-6)[GlcNAc(b1-4)][Gal(b1-4)GlcNAc(b1-2)[Gal(b1-4)GlcNAc(b1-4)]Man(a1-3)]Man(b1-4)GlcNAc(b1-4)[Fuc(a1-6)]GlcNAc
Procedure, shortened: as §1

[22] = target: Gal(b1-4)GlcNAc(b1-3)Gal(b1-4)GlcNAc(b1-2)[Gal(b1-4)GlcNAc(b1-3)Gal(b1-4)GlcNAc(b1-6)]Man(a1-6)[Gal(b1-4)GlcNAc(b1-3)Gal(b1-4)GlcNAc(b1-2)Man(a1-3)]Man(b1-4)GlcNAc(b1-4)[Fuc(a1-6)]GlcNAc
Procedure, shortened: as §1

[23] = target: Gal(b1-4)GlcNAc(b1-3)Gal(b1-4)GlcNAc(b1-3)Gal(b1-4)GlcNAc(b1-2)Man(a1-3)[Gal(b1-4)GlcNAc(b1-3)Gal(b1-4)GlcNAc(b1-3)Gal(b1-4)GlcNAc(b1-2)Man(a1-6)]Man(b1-4)GlcNAc(b1-4)[Fuc(a1-6)]GlcNAc
Procedure, shortened: as §1

[24] = target: Gal(b1-4)GlcNAc(b1-3)Gal(b1-4)GlcNAc(b1-3)Gal(b1-4)GlcNAc(b1-2)[Gal(b1-4)GlcNAc(b1-3)Gal(b1-4)GlcNAc(b1-3)Gal(b1-4)GlcNAc(b1-6)]Man(a1-6)[Gal(b1-4)GlcNAc(b1-3)Gal(b1-4)GlcNAc(b1-3)Gal(b1-4)GlcNAc(b1-2)Man(a1-3)]Man(b1-4)GlcNAc(b1-4)[Fuc(a1-6)]GlcNAc
Procedure, shortened: as §1

[25] = target: Gal(b1-4)GlcNAc(b1-3)Gal(b1-4)GlcNAc(b1-3)Gal(b1-4)GlcNAc(b1-3)Gal(b1-4)GlcNAc(b1-2)Man(a1-3)[Gal(b1-4)GlcNAc(b1-3)Gal(b1-4)GlcNAc(b1-3)Gal(b1-4)GlcNAc(b1-3)Gal(b1-4)GlcNAc(b1-2)Man(a1-6)]Man(b1-4)GlcNAc(b1-4)[Fuc(a1-6)]GlcNAc
Procedure, shortened: as §1

[26] = target: Gal(b1-4)GlcNAc(b1-3)Gal(b1-4)GlcNAc(b1-3)Gal(b1-4)GlcNAc(b1-3)Gal(b1-4)GlcNAc(b1-2)[Gal(b1-4)GlcNAc(b1-3)Gal(b1-4)GlcNAc(b1-3)Gal(b1-4)GlcNAc(b1-3)Gal(b1-4)GlcNAc(b1-6)]Man(a1-6)[Gal(b1-4)GlcNAc(b1-3)Gal(b1-4)GlcNAc(b1-3)Gal(b1-4)GlcNAc(b1-3)Gal(b1-4)GlcNAc(b1-2)Man(a1-3)]Man(b1-4)GlcNAc(b1-4)[Fuc(a1-6)]GlcNAc
Procedure, shortened: as §1

B1: Threefoil (Haloarcula marismortui) (protein)
chain: GSSHHHHHHHHHHSSGLVPRGSHMGDGYYKLVARHSGKALDVENASTSDGANVIQYSYSGGDNQQWRLVDLGDGYYKLVARHSGKALDVENASTSDGANVIQYSYSGGDNQQWRLVDLGDGYYKLVARHSGKALDVENASTSDGANVIQYSYSGGDNQQWRLVDL
B1 was tested, and the “glycan array binding signal (z-score)” value [1] was -0.165, the “glycan array binding signal (z-score)” value [2] was 0.056 and the “glycan array binding signal (z-score)” value [3] was -0.192. The “glycan array binding signal (z-score)” value (Fuc(a1-2)Gal(b1-4)Glc) was -0.107, the “glycan array binding signal (z-score)” value [4] was -0.199 and the “glycan array binding signal (z-score)” value [5] was -0.153. The “glycan array binding signal (z-score)” value [6] was -0.341, the “glycan array binding signal (z-score)” value [7] was -0.151 and the “glycan array binding signal (z-score)” value (Gal(a1-3)Gal(b1-3)GlcNAc) was -0.298. For the same binder, the “glycan array binding signal (z-score)” value [8] was -0.217, the “glycan array binding signal (z-score)” value (Gal(a1-4)Gal(b1-4)Glc) was 0.139 and the “glycan array binding signal (z-score)” value [9] was 0.155. For the same binder, the “glycan array binding signal (z-score)” value [10] was -0.266, the “glycan array binding signal (z-score)” value [11] was 0.426 and the “glycan array binding signal (z-score)” value [12] was 0.307. For the same binder, the “glycan array binding signal (z-score)” value [13] was -0.13, the “glycan array binding signal (z-score)” value [14] was -0.229 and the “glycan array binding signal (z-score)” value [15] was -0.231. For the same binder, the “glycan array binding signal (z-score)” value [16] was 0.067, the “glycan array binding signal (z-score)” value (Gal(b1-4)GlcNAc(b1-2)Man) was -0.105 and the “glycan array binding signal (z-score)” value [17] was 3.48. The “glycan array binding signal (z-score)” value [18] was 8.13, the “glycan array binding signal (z-score)” value [19] was 0.527 and the “glycan array binding signal (z-score)” value [20] was 3.39. The “glycan array binding signal (z-score)” value [21] was 6.8, the “glycan array binding signal (z-score)” value [22] was 6.34 and the “glycan array binding signal (z-score)” value [23] was 6.67. The “glycan array binding signal (z-score)” value [24] was 9.87, the “glycan array binding signal (z-score)” value [25] was 3.74 and the “glycan array binding signal (z-score)” value [26] was 7.31.
